Records with an inconclusive call do not appear. Entries that show only a call come without a potency. Active and inactive are the calls of the source. Calls follow the shape of the dose curve; as a rule, active = well fitted inhibition curve with a large enough effect in the signal ratio in the repeat runs (not every such curve was filed as active); inconclusive = weak or mixed curves, or effect the other way; inactive = flat fitted curve, though single readings scatter; the % refers to the signal ratio.
Experiment: cAMP Responsive Elements (CRE) small molecule antagonists, cell-based qHTS assay (AID 1963591)
Details: CRE-bla HEK293T, beta-lactamase FRET ratio; series mostly up to 92.4 µM
Description: U.S. Tox21 Program National Center for Advancing Translational Sciences [NCATS] Division of Preclinical Innovation [DPI] U.S. Environmental Protection Agency [EPA] National Institutes of Environmental Health Sciences [NIEHS] National Toxicology Program [NTP] U.S. Food and Drug Administration [FDA] Tox21 Assay Overview: CREB (cyclic-AMP Responsive Element Binding Protein) is a cellular transcription factor. It binds to certain DNA sequences called cAMP Responsive Elements (CRE) and regulates the transcription of the genes. […] This cell line can be used to find agonists/antagonists of the cyclic AMP signaling pathway. The activation of the report gene under culture conditions can be detected by fluorescence intensity. This cell line has been used to screen the Tox21 10K compound library to […].
Tox21 Assay Protocol Summary: CRE-bla Hek 293T cells were suspended in assay medium (DMEM containing 10% dialyzed FBS, 0.1 mM NEAA, 1 mM sodium pyruvate and 25 mM HEPES) and dispensed at 2,000 cells/4 uL /well into 1536-well black wall/clear bottom plates using a Multidrop Combi (ThermoFisher Scientific, Waltham, MA) dispenser. After the assay plates were incubated at 37 C/5% CO2 for 18 hrs, 23 nL of compounds dissolved in DMSO, positive controls or DMSO only was transferred to the assay plate by a pintool workstation (Kalypsys, San Diego, CA), followed by addition of 1 […] uL of 1.25uM NKH477 (0.25 uM as final concentration) in assay medium using a Flying Reagent Dispenser (Aurora Discovery, San Diego, CA). The plates were incubated at 37 C and 5% CO2 for 3 hrs. Then 1 uL of LiveBLAzer B/G FRET substrate (Invitrogen, Carlsbad, CA) was added to each well using Bioraptr Flying Reagent Dispenser (FRD, Aurora Discovery, San Diego, CA). The plates were incubated at room temperature for 2 h.
Potency is read from the fitted curve at half-maximal effect.

**Q.** For `Nc1ccccc1Cl`, which Potency is on record?
**A.** inactive

**Q.** With `CCCCCCCCCCCCCCn1cc[n+](C)c1` as the compound, how does the Potency read?
**A.** inactive

**Q.** Which Potency does the source give for `C=CC=O` here?
**A.** inactive

**Q.** Which Potency does the source give for `CCCCCCCCC(=O)NCc1ccc(O)c(OC)c1` here?
**A.** inactive

**Q.** With `Cc1cc(-c2cc(C)c(N)c(C)c2)cc(C)c1N` as the compound, how does the Potency read?
**A.** inactive

**Q.** For `Cc1cccc(N)c1C`, which Potency is on record?
**A.** inactive

**Q.** Which Potency does the source give for `CCCCCCCCCCCCCl` here?
**A.** inactive

**Q.** For `CC(C)NC(C)C`, which Potency is on record?
**A.** inactive

**Q.** Which Potency does the source give for `CNC(=O)Oc1cccc2c1OC(C)(C)C2` here?
**A.** inactive

**Q.** For `Fc1cc(Br)ccc1CBr`, which Potency is on record?
**A.** inactive

**Q.** With `S=C=S` as the compound, how does the Potency read?
**A.** inactive

**Q.** For `CC1C=[C-]C=C1.[C-]#[O+].[C-]#[O+].[C-]#[O+].[Mn]`, which Potency is on record?
**A.** inactive

**Q.** Which Potency does the source give for `N#Cc1cc([N+](=O)[O-])ccc1N` here?
**A.** inactive

**Q.** With `O=C(Cl)C(Cl)Cl` as the compound, how does the Potency read?
**A.** inactive

**Q.** Which Potency does the source give for `Cc1cccc(C#N)c1` here?
**A.** inactive

**Q.** With `N#Cc1ccc(O)cc1` as the compound, how does the Potency read?
**A.** inactive

**Q.** For `Clc1ccccc1Cl`, which Potency is on record?
**A.** inactive

**Q.** For `C=CCc1ccc(OC)cc1`, which Potency is on record?
**A.** inactive

**Q.** With `CCC(C)n1c(=O)[nH]c(C)c(Br)c1=O` (stereo not given) as the compound, how does the Potency read?
**A.** inactive

**Q.** Which Potency does the source give for `CC(C)=C[C@@H]1[C@@H](C(=O)OCc2coc(Cc3ccccc3)c2)C1(C)C` here?
**A.** inactive

**Q.** Which Potency does the source give for `C=Cc1cccc(CCl)c1` here?
**A.** inactive

**Q.** Which Potency does the source give for `O=C/C=C/c1ccco1` here?
**A.** inactive

**Q.** With `Nc1ccc(-c2ccc(N)c(Cl)c2)cc1Cl` as the compound, how does the Potency read?
**A.** inactive

**Q.** Which Potency does the source give for `Cc1ccc([N+](=O)[O-])cc1` here?
**A.** inactive

**Q.** With `Nc1nc(=S)[nH][nH]1` as the compound, how does the Potency read?
**A.** inactive

**Q.** With `Clc1cnc(Oc2ccc(Oc3ncc(Cl)cc3Cl)cc2)c(Cl)c1` as the compound, how does the Potency read?
**A.** inactive

**Q.** Which Potency does the source give for `O=NN(c1ccccc1)c1ccccc1` here?
**A.** inactive

**Q.** With `O=C(O)C(Cl)(Cl)Cl` as the compound, how does the Potency read?
**A.** inactive

**Q.** For `CCCC[N+]1(C)CCCC1`, which Potency is on record?
**A.** inactive

**Q.** Which Potency does the source give for `COc1ccc(N)cc1` here?
**A.** inactive

**Q.** With `CN1C[C@H](C(=O)N[C@]2(C)O[C@@]3(O)[C@@H]4CCCN4C(=O)[C@H](Cc4ccccc4)N3C2=O)C=C2c3cccc4[nH]cc(c34)C[C@H]21` as the compound, how does the Potency read?
**A.** 48.8 µM (active)

**Q.** For `CCCn1cc[n+](C)c1`, which Potency is on record?
**A.** inactive

**Q.** For `CCN(CC)C(=S)S`, which Potency is on record?
**A.** inactive

**Q.** With `COCC(=O)N(c1c(C)cccc1C)N1CCOC1=O` as the compound, how does the Potency read?
**A.** inactive

**Q.** With `Brc1ccc(Oc2ccccc2)cc1` as the compound, how does the Potency read?
**A.** inactive

**Q.** Which Potency does the source give for `CC(O)CN(CC(C)O)CC(C)O` (stereo not given) here?
**A.** inactive

**Q.** Which Potency does the source give for `CSc1nc(NC(C)C)nc(NC(C)C)n1` here?
**A.** inactive

**Q.** Which Potency does the source give for `c1ccc(OP(Oc2ccccc2)Oc2ccccc2)cc1` here?
**A.** inactive

**Q.** Which Potency does the source give for `CC(=O)O` here?
**A.** inactive

**Q.** With `C=C(C)C(=O)OCC(CC)CCCC` (stereo not given) as the compound, how does the Potency read?
**A.** inactive
